{"source": "PubChem BioAssay (Tox21)", "note": "Results filed as inconclusive are left out. Entries that show only a call come without a potency. Activity calls are given as the source filed them. The call rests on the fitted dose curve; in most records, active means well fitted cell-killing curve with a large enough effect in the repeat runs; inconclusive means weak or mixed curves, or effect the other way; inactive means flat fitted curve, though single readings scatter. Potency means the concentration at half of the fitted maximal effect.", "data": [{"test": "qHTS assay to identify small molecule that activate the aryl hydrocarbon receptor (AhR) signaling pathway - cell viability counter screen (AID 743086); further: nearly all actives have a fitted effect of over 45% in size", "conditions": "HepG2-AhR-luc viability, CellTiter-Fluor, 24 h; series mostly up to 70.3 µM", "excerpt": "U.S. Tox21 Program National Center for Advancing Translational Sciences [NCATS] NIH Chemical Genomics Center [NCGC] U.S. Environmental Protection Agency [EPA] National Institutes of Environmental Health Sciences [NIEHS] National Toxicology Program [NTP] U.S. Food and Drug Administration [FDA] Tox21 Assay overview: The Aryl hydrocarbon Receptor (AhR), a member of the family of basic helix-loop-helix transcription factors, is crucial to adaptive responses to environmental changes. AhR mediates cellular responses to environmental pollutants such as aromatic hydrocarbons through induction of phase I and II enzymes but also interacts with other nuclear receptor signaling pathways A cell based HepG2-AhR-luc assay (HG2L7.5c1 cell line, developed by Dr. Michael S. Denison, University of California at Davis) was used to assess the activation of AhR. HepG2 (human hepatocellular carcinoma) cells were stably transfected with an Ah receptor-responsive firefly luciferase reporter gene plasmid containing 20 dioxin responsive elements and luciferase reporter gene. Increased luciferase activity can be used to identify the compounds that induce AhR activation. The cytotoxicity of the compounds screened against the HepG2-AhR-luc cell line was tested in parallel by measuring the cell viability using CellTiter-Fluor assay in the same wells.\nTox21 Assay Protocol Summary: 4000 cells in 5 uL/well were dispensed into white wall/solid bottom 1536-well plates using a Multidrop Combi (Thermo Fisher Scientific Inc., Waltham, MA) dispenser. After the assay plates were incubated at 37C for 5 h, 23 nL of compound or DMSO vehicle was transferred to the assay plates by a pintool station (Kalypsys, San Diego, CA). The plates were incubated at 37C for 24 hr. For cell viability measurement, 1 ul/well of CellTiter-Fluor reagent (Promega, Madison, WI) was added into the assay plates using a Flying Reagent Dispenser (FRD) (Aurora Discovery, CA),and then the assay plates were incubated at 37C for 30 min. The fluorescence intensity in the plates was measured using a ViewLux plate reader (PerkinElmer, Shelton, CT), followed by the addition of 4 uL of ONE-Glo Luciferase Assay reagent (Promega) using an FRD (Aurora Discovery). After the assay plates were incubated at room temperature for 30 min, luminescence intensity was measured using a ViewLux plate reader (Perkin Elmer).", "values": [{"compound": "CCN(CC)CCNc1ccc(CNC=O)c2sc3ccc(OC)cc3c(=O)c12", "Potency": "5.45 µM (active)"}, {"compound": "Nc1ncn([C@H]2C[C@H](O)[C@@H](CO)O2)c(=O)n1", "Potency": "inactive"}, {"compound": "COc1cc(Cl)ccc1Oc1ccc(Cl)cc1Cl", "Potency": "inactive"}, {"compound": "CC(CSC(=O)c1ccccc1)C(=O)N1C[C@@H](Sc2ccccc2)C[C@H]1C(=O)O", "note": "(stereo not given in full)", "Potency": "inactive"}, {"compound": "CC(=O)c1ccc2c(c1)N(CCCN1CCC(CCO)CC1)c1ccccc1S2", "Potency": "inactive"}, {"compound": "CN1CCC(=C2c3ccccc3Sc3ccccc32)CC1", "Potency": "29.8 µM (active)"}, {"compound": "CC(=O)[O][Al]", "Potency": "inactive"}, {"compound": "CCCCCCCN", "Potency": "inactive"}, {"compound": "CC1OC(=O)C(C)OC1=O", "note": "(stereo not given)", "Potency": "inactive"}, {"compound": "Cc1cc(C(=O)O)ccc1[N+](=O)[O-]", "Potency": "inactive"}, {"compound": "CCCCCCCCO[C@@H]1O[C@H](CO)[C@@H](O)[C@H](O)[C@H]1O", "Potency": "inactive"}, {"compound": "COC(=O)c1ccc(I)cc1S(=O)(=O)NC(=O)Nc1nc(C)nc(OC)n1", "Potency": "inactive"}, {"compound": "CCCCCCCC/C=C\\CCCCCCCC(=O)OCC", "Potency": "inactive"}, {"compound": "COc1cc2nc(N(C)CCCNC(=O)C3CCCO3)nc(N)c2cc1OC", "note": "(stereo not given)", "Potency": "inactive"}, {"compound": "CC(C)=CCC/C(C)=C/CC/C(C)=C/CO", "Potency": "inactive"}, {"compound": "CCC(C)O", "note": "(stereo not given)", "Potency": "inactive"}, {"compound": "CC1=CC[C@H](C(C)C)C=C1", "Potency": "inactive"}, {"compound": "Nc1ccc(S(=O)(=O)Nc2ccccc2)cc1", "Potency": "inactive"}, {"compound": "COc1ccc(C(=O)c2ccc(OC)cc2O)c(O)c1", "Potency": "inactive"}, {"compound": "CCc1c(C(=O)NN2CCCCC2)nn(-c2ccc(Cl)cc2Cl)c1-c1ccc(Br)cc1", "Potency": "inactive"}, {"compound": "CCC(=O)O[C@]1(C(=O)CCl)[C@@H](C)C[C@H]2[C@@H]3CCC4=CC(=O)C=C[C@]4(C)[C@@]3(F)[C@@H](O)C[C@@]21C", "Potency": "inactive"}, {"compound": "Cc1ccccc1S(=O)(=O)O", "Potency": "inactive"}, {"compound": "CCN(CC)CCOC(=O)C(Cc1cccc2ccccc12)CC1CCCO1", "note": "(stereo not given)", "Potency": "inactive"}, {"compound": "CCCOC(C(=O)OC1CCN(C)CC1)(c1ccccc1)c1ccccc1", "Potency": "29.8 µM (active)"}, {"compound": "COc1ccc(C(=O)N2CCN(CC(=O)N3CCOCC3)CC2)cc1", "Potency": "inactive"}, {"compound": "Cn1c(=O)cc(Oc2ccc(F)cc2F)c2cnc(NCC(C)(C)O)nc21", "Potency": "inactive"}, {"compound": "S=C([S-])NCCNC(=S)[S-].[Mn+2]", "Potency": "inactive"}, {"compound": "NCC(=O)O", "Potency": "inactive"}, {"compound": "CCCCC/C=C\\C/C=C\\CCCCCCCC(=O)NC(C)c1ccccc1", "note": "(stereo not given)", "Potency": "inactive"}, {"compound": "NCCCN1CCOCC1", "Potency": "inactive"}, {"compound": "Brc1c2ccccc2cc2ccccc12", "Potency": "inactive"}, {"compound": "N=c1ccn2c(n1)O[C@H]1[C@H](O)[C@@H](CO)O[C@H]12", "Potency": "inactive"}, {"compound": "CC(C)(CO)[N+](=O)[O-]", "Potency": "inactive"}, {"compound": "CC[N+]1(CC)CCC(=C(c2ccccc2)c2ccccc2)C1C", "note": "(stereo not given)", "Potency": "inactive"}, {"compound": "O=C(Cl)c1cc(C(=O)Cl)cc(C(=O)Cl)c1", "Potency": "inactive"}, {"compound": "O=P(O)(OCc1ccccc1)OCc1ccccc1", "Potency": "inactive"}, {"compound": "OC(C#CCN1CCCC1)(c1ccccc1)c1ccccc1", "Potency": "inactive"}, {"compound": "CC1=CCCC(C)(C)C12CCC(C)O2", "note": "(stereo not given)", "Potency": "inactive"}, {"compound": "CC(C)CC(=O)C1C(=O)c2ccccc2C1=O", "Potency": "inactive"}, {"compound": "Cc1cccc(C)c1NC(=O)CN(CC(=O)O)CC(=O)O", "Potency": "inactive"}]}]}
